Source: PubChem (ICCB-Longwood Screening Facility, Harvard Medical School)
MgrA-DNA mod – alters Staphylococcus aureus MgrA binding to DNA; fluorescence polarization; inhibition, % (concentration not given with the values); actives 0.13% (n = 84,000); in the data active = inhibition above about 30%, passing the limit was not always enough;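 also: higher means less MgrA bound to DNA so lower polarization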
Of the large screens only hits and unclear results are named; the others gave an inactive call. The sample as a whole holds a higher share of hits than the screen did.

O=C(/C=C/c1ccccc1)/C=C/c1ccco1	none
CC(C)C1Nc2ccc(C(=O)O)cc2C2C=CCC21 (centres undefined)	none
Cc1nc2ccccn2c1-c1ccnn1C(=O)c1ccno1	MgrA-DNA mod 41
Cc1ccc2c(c1)-c1c(ssc1=S)C(C)(C)N2C(=O)c1ccncc1	none
O=C(O)C1CCCCCN1 (centres undefined)	none
Cc1ccc(C)n1C(CC(=O)O)c1ccc2c(c1)OCO2 (centres undefined)	MgrA-DNA mod 53
Nc1cccc2c1C(=O)c1ccccc1-2	MgrA-DNA mod 53
N#Cc1ccc(C2SCCCS2)cc1	none
O=C(O)C1Nc2ccccc2C2C=CCC12 (centres undefined)	none
CC1(N(O)/C=C2/C=CC=N2)CCCCC1=O (centres undefined)	none
COC(=O)C1C(=O)C=C(Nc2ccc(F)cc2)CC1c1ccccc1 (centres undefined)	none
Cc1ccccc1-c1nnc(SCC(=O)N2CCCc3ccccc32)n1C	none
Cc1ccc(-c2nn(-c3ccccc3)cc2/C=C2\SC(=S)N(CCCC(=O)O)C2=O)cc1	MgrA-DNA mod 99
O=C(O)CN1N=C(c2ccc(Cl)cc2)CCC1=O	none
Clc1cc(N2CCOCC2)nc(-c2ccccc2)n1	none
CCOC(=O)c1cnn(C(=O)c2c(C)nc3ccccn23)c1N	none
COc1ccc(C2CC(C(F)(F)F)n3nc(C(=O)Nc4c(C)n(C)n(-c5ccccc5)c4=O)c(Cl)c3N2)cc1 (centres undefined)	none
CC(=O)NN1C(=O)c2cccc3c(N(C)C)ccc(c23)C1=O	MgrA-DNA mod 61
Nc1ccc(C(O)C(O)CO)cc1 (centres undefined)	none
CCOC(=O)Nc1cc(C(C)(C)C)on1	none
O=C(/C=C/c1ccco1)Nc1cccc(NC(=O)/C=C/c2ccco2)n1	none
COc1cccc2c1C(=O)c1c(O)c3c(c(O)c1C2=O)C[C@@](O)(C(=O)CO)C[C@@H]3O[C@H]1C[C@H](N)[C@H](O)[C@H](C)O1	MgrA-DNA mod active
CCOC(=O)c1ccc(-c2ccc(/C=C3\C(=O)N(c4cccc(Cl)c4)N=C3C)o2)cc1	none
O=C1c2ccccc2C(=O)c2c1cccc2-c1cccc2c1C(=O)c1ccccc1C2=O	none
O=C(Cn1cc(C(=O)C2CCCCC2)c2ccccc21)Nc1ccccc1	none
CC12CCC(C(=O)Nc3ccccc3)(OC1=O)C2(C)C (centres undefined)	none
CCc1ccc(-c2nn(-c3ccccc3)cc2/C=C2\SC(=S)NC2=O)cc1	none
CC(C)CN(C(=O)c1cccnc1)c1nnc(Cn2nnc3ccccc32)s1	none
Cc1ccc(C=Nc2ccc(C(F)(F)F)cc2)s1	none
CCC(C(=O)NC(C)c1ccc2c(c1)OCO2)c1ccccc1 (centres undefined)	none
O=C(/C=C/c1ccco1)/C=C/c1ccco1	MgrA-DNA mod 98
Cc1ccc(-c2nn(-c3ccccc3)cc2/C=C2\SC(=S)NC2=O)cc1	none
COC(=O)c1cccc2c1C(=O)c1ccccc1-2	none
COc1cc(/C=N/NC(=O)CCc2ccc(O)cc2)cc(OC)c1OC	none
O=C(O)c1cc(N2N=C(C(F)(F)F)/C(=C/c3ccc(-c4ccccc4)o3)C2=O)ccc1Cl	MgrA-DNA mod 58
Cc1nc2ccccn2c1-c1ccnn1C(=O)c1ccc(Cl)cc1	none
NC(=O)CC(c1ccccc1)c1ccc2c(c1)OCO2 (centres undefined)	none
COc1ccc(OC)c(Sc2ccc3nnc(-c4ccccc4)n3n2)c1	none
CCOc1cccc(=O)c2c(C)n(-c3ccc(OC)cc3)c(C)c12	none
COc1ccc(N(C)S(=O)(=O)c2c(C)noc2C)c(OC)c1	none
CCOc1cccc(=[O+]CC)c2c(C)oc(C)c12	MgrA-DNA mod 63
O=C(CC1SC(=O)NC1=O)Nc1cccc(C(F)(F)F)c1 (centres undefined)	none
CS(=O)c1ccc2c(c1)NC(=O)CS2 (centres undefined)	none
Cc1cccn2cc(-c3cccc(NS(=O)(=O)c4ccc(Cl)cc4)c3)nc12	none
CCOc1ccccc1C(=O)N(C)c1ccccc1	none
Cc1ccc2c(c1C)NC(C(=O)O)C1CC=CC21 (centres undefined)	MgrA-DNA mod 64
CC1=NN(c2ccc(Cl)c(C(=O)O)c2)C(=O)/C1=C\c1ccc(-c2ccccc2C(=O)O)o1	none
Nc1cc[n+](CC(O)CO)cc1 (centres undefined)	MgrA-DNA mod 56
COc1cccc2c1C(=O)c1c(O)c3c(c(O)c1C2=O)C[C@@](O)(C(C)=O)C[C@@H]3OC1CC(N)C(O)C(C)O1 (some centres undefined)	MgrA-DNA mod active
COc1ccc(/C=C/C(=O)Nc2ccc(Cl)cn2)cc1OC	none
